# Laboratory results as given in the OligoGym collection.
# Target: OGDHL
# Test: pooled miR-30 sensor sort-seq; sequence = guide strand
# Conditions: shRNA
# Note: reference of the scale not given here.
row,Sequence,sensor-assay potency score (higher = more potent)
1,TGGAGAACTGCATCACACCAGG,-1.03
2,TTGACCACGATCCAGTTGCAGT,-1.4
3,TTTGAATCTACAGATAAGCGAG,-0.201
4,TAAGCCTCCTCACAGATCCGGT,-0.839
5,TACATCTCCTCCATGTAACTGG,-0.405
6,TTCTTGGTCATGTCCGCACGGC,-0.866
7,TACTTTGGTACACATGAGCTGT,-0.325
8,TTCATAGGCACACACGTCCTGC,-1.24
9,TTCTACTTTGGTACACATGAGC,-0.678
10,TTGCTCATCTGCAGGAACCTTT,-0.719
11,TTGAATCTACAGATAAGCGAGG,-0.941
12,TTCAGCACAGGCACCTGTCTGT,0.114

# Target: OLFML2A
# Test: as above
# Conditions: shRNA
row,Sequence,sensor-assay potency score (higher = more potent)
1,TACTTGATGATGTTCTTGGTGA,0.197
2,TAGCTTGTACATGTTACTCCAG,-0.555
3,TAACTTTTAAAAATCAGCCTAT,-0.201
4,TTGAGTTTCTCCATCTTCCACT,-0.593
5,TAGTTGGTGACATAGATCCTGT,-0.519
6,TTGTAGGGTAGCTTGTACATGT,-0.494
7,TTGTACATGTTACTCCAGCGGC,-0.677
8,TTTCCATAGTAGTAGTTGGTGA,-0.818
